Reference: the supplement of paper PMC12494721
Counter-ions that a name gives are not always drawn.

Columns and labels:
Conditions in all cases: incubation time: 27 h, anaerobic, 37 °C;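 for the amine columns active = adjusted P below 0.05 in both replicates with a change the same way and a mean fold change under 0.8 or over 1.25; inactive = the rest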
[1] = system: Clostridium sporogenes DSM 1664; test: growth (OD595) fold change vs plate DMSO controls (fold change (ratio)); higher = more growth
How it was run: (§1)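 Growth is the fold change relative to the median of plate DMSO controls. Readings came from anaerobic mGAM cultures in 96-well plates grown for 27 h at 37 °C and read at 595 nm. They were blank-subtracted, corrected for compound background with 20 µM compound solutions in water, and converted to OD with a calibration factor of 5. Values are means of 2 biological replicates, and fold changes above 1.5 were set to NA.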

Escherichia coli IAI1 [2] = test: as above
How it was run: as §1

[3] = system: Klebsiella aerogenes DSM 30053; test: as above
How it was run: as §1

[4] = system: Ruminococcus gnavus DSM 108212; test: as above
How it was run: as §1

[5] = system: Klebsiella aerogenes DSM 30053; test: fold change of Histamine concentration vs plate DMSO controls (fold change (ratio)); higher = more amine produced, active = hit call of the paper (significant change in both replicates, either direction)
How it was run: (§2)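 Each value is the fold change relative to DMSO-only wells on the same plate. Four gut bacterial strains were grown anaerobically in mGAM at 37 °C for 27 h in 80 µL wells, starting at OD 0.1 before a 1:1 dilution, with compounds at 20 µM final (sweeteners 50 µM). Whole cultures were extracted with cold acetonitrile/methanol containing 0.1% formic acid, centrifuged, and amines were quantified by LC–triple-quadrupole MS (dynamic MRM) against external calibration curves with within-batch drift correction. Values are means of 2 biological replicates.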

[6] = system: Clostridium sporogenes DSM 1664; test: fold change of Tryptamine concentration vs plate DMSO controls (fold change (ratio)); higher = more amine produced, active = hit call of the paper (significant change in both replicates, either direction)
How it was run: as §2

[7] = system: Ruminococcus gnavus DSM 108212; test: as above
How it was run: as §2

Escherichia coli IAI1 [8] = test: fold change of Putrescine concentration vs plate DMSO controls (fold change (ratio)); higher = more amine produced, active = hit call of the paper (significant change in both replicates, either direction)
How it was run: as §2

[9] = system: Klebsiella aerogenes DSM 30053; test: as above
How it was run: as §2

Escherichia coli IAI1 [10] = test: fold change of Cadaverine concentration vs plate DMSO controls (fold change (ratio)); higher = more amine produced, active = hit call of the paper (significant change in both replicates, either direction)
How it was run: as §2

[11] = system: Klebsiella aerogenes DSM 30053; test: as above
How it was run: as §2

[12] = system: Ruminococcus gnavus DSM 108212; test: fold change of 2-Phenylethylamine concentration vs plate DMSO controls (fold change (ratio)); higher = more amine produced, active = hit call of the paper (significant change in both replicates, either direction)
How it was run: as §2

Row | SMILES | growth [1] | growth (Escherichia coli IAI1 [2]) | growth [3] | growth [4] | fold change of Histamine concentration [5] | fold change of Tryptamine concentration [6] | fold change of Tryptamine concentration [7] | fold change of Putrescine concentration (Escherichia coli IAI1 [8]) | fold change of Putrescine concentration [9] | fold change of Cadaverine concentration (Escherichia coli IAI1 [10]) | fold change of Cadaverine concentration [11] | fold change of 2-Phenylethylamine concentration [12]
1 | COc1ccc(C(=O)c2ccc(C)cc2)c(O)c1 [Mexenone] (20 µM) | 0.644 | 0.407 | 0.378 | 0 | 1.02 (inactive) | 1.01 (inactive) | 1.03 (inactive) | 1.06 (inactive) | 1.01 (inactive) | 1.02 (inactive) | 0.998 (inactive) | 1.04 (inactive)
2 | CN1CC2c3ccccc3Oc3ccc(Cl)cc3C2C1 (stereo not drawn) [Asenapine maleate] (20 µM) | 1.1 | 0.969 | 1.04 | 0.834 | 0.986 (inactive) | 1.05 (inactive) | 0.905 (inactive) | 1 (inactive) | 1.02 (inactive) | 0.973 (inactive) | 0.998 (inactive) | 0.917 (inactive)
3 | CCN(CC)CCOC(=O)C1(C2CCCCC2)CCCCC1 [Dicyclomine hydrochloride] (20 µM) | 0.883 | 0.966 | 0.998 | 0.659 | 1.01 (inactive) | 0.991 (inactive) | 0.845 (inactive) | 0.988 (inactive) | 1.01 (inactive) | 1 (inactive) | 1 (inactive) | 0.815 (inactive)
4 | CCCCC1C(=O)N(c2ccccc2)N(c2ccc(O)cc2)C1=O (stereo not drawn) [Oxyphenbutazone] (20 µM) | 1.01 | 1 | 1.2 | 1.09 | 0.888 (inactive) | 1.3 (inactive) | 1.14 (inactive) | 1.21 (inactive) | 0.877 (inactive) | 0.973 (inactive) | 1.14 (inactive) | 1.23 (inactive)
5 | O=C(CCCN1CCC(O)(c2ccc(Br)cc2)CC1)c1ccc(F)cc1 [Bromperidol] (20 µM) | 0.952 | 0.965 | 0.953 | 0.813 | 1.02 (inactive) | 1.02 (inactive) | 0.916 (inactive) | 0.99 (inactive) | 1 (inactive) | 0.913 (inactive) | 0.998 (inactive) | 0.949 (inactive)
6 | O=C(CCCN1CC=C(n2c(=O)[nH]c3ccccc32)CC1)c1ccc(F)cc1 [Droperidol] (20 µM) | 1.02 | 0.959 | 1.02 | 0.835 | 0.994 (inactive) | 0.988 (inactive) | 0.963 (inactive) | 0.977 (inactive) | 1.02 (inactive) | 1.03 (inactive) | 1 (inactive) | 0.956 (inactive)
7 | COc1ccc2c3c1O[C@H]1C[C@@H](O)C=C[C@@]31CCN(C)C2 [Galanthamine hydrobromide] (20 µM) | 0.93 | 1.06 | 1.04 | 0.846 | 1.01 (inactive) | 1.01 (inactive) | 1.01 (inactive) | 1.03 (inactive) | 1 (inactive) | 0.979 (inactive) | 0.999 (inactive) | 1 (inactive)
8 | CCOC(=O)OC(C)OC(=O)[C@@H]1N2C(=O)[C@@H](NC(=O)[C@H](N)c3ccccc3)[C@H]2SC1(C)C (stereo partly drawn) [Bacampicillin hydrochloride] (20 µM) | 0 | 1.16 | 1.46 | 0.0946 | 1.02 (inactive) | 0.0203 (active) | 0.0343 (active) | 0.928 (inactive) | 1.07 (inactive) | 1.6 (active) | 1.05 (inactive) | 0.0374 (active)
9 | CCCCOCCOCCOCc1cc2c(cc1CCC)OCO2 [Piperonyl butoxide] (20 µM) | 1.04 | 1.09 | 1.09 | 1.06 | 0.916 (inactive) | 1.04 (inactive) | 1.07 (inactive) | 0.998 (inactive) | 0.999 (inactive) | 0.972 (inactive) | 1.02 (inactive) | 1.17 (inactive)
10 | N=C(N)NS(=O)(=O)c1ccc(N)cc1 [Sulfaguanidine] (20 µM) | 0.947 | 1.07 | 0.963 | 0.676 | 1.04 (inactive) | 1.27 (inactive) | 1.09 (inactive) | 1.2 (inactive) | 0.853 (inactive) | 1.04 (inactive) | 1.05 (inactive) | 1.09 (inactive)
11 | CCOc1nc2cccc(C(=O)OCc3oc(=O)oc3C)c2n1Cc1ccc(-c2ccccc2-c2noc(=O)[nH]2)cc1 [Azilsartan medoxomil] (20 µM) | 1.04 | 1 | 0.984 | 1.1 | 1.04 (inactive) | 1.01 (inactive) | 1.07 (inactive) | 1.02 (inactive) | 1.01 (inactive) | 0.997 (inactive) | 0.999 (inactive) | 1.03 (inactive)
12 | COc1ccc2c(c1)c(CC(=O)OCC(=O)O)c(C)n2C(=O)c1ccc(Cl)cc1 [Acemetacin] (20 µM) | 0.906 | 1.03 | 0.985 | 1.06 | 0.983 (inactive) | 0.98 (inactive) | 0.964 (inactive) | 1.06 (inactive) | 1.01 (inactive) | 0.959 (inactive) | 1.01 (inactive) | 0.907 (inactive)
13 | CC[N+](C)(C)Cc1ccccc1Br [Bretylium tosylate] (20 µM) | 1.03 | 1.02 | 1.06 | 0.996 | 0.853 (inactive) | 0.973 (inactive) | 1.03 (inactive) | 1 (inactive) | 0.998 (inactive) | 0.937 (inactive) | 1.02 (inactive) | 1.05 (inactive)
14 | CC[C@H](C)[C@H](NC(=O)[C@H](Cc1ccc(O)cc1)NC(=O)[C@@H](NC(=O)[C@H](CCCN=C(N)N)NC(=O)[C@@H](N)CC(=O)O)C(C)C)C(=O)N[C@@H](Cc1cnc[nH]1)C(=O)N1CCC[C@H]1C(=O)N[C@@H](Cc1ccccc1)C(=O)O [Angiotensin II (Human) Trifluoroacetic acid salt] (20 µM) | 1.02 | 1.03 | 0.987 | 0.979 | 1.01 (inactive) | 1.07 (inactive) | 1.09 (inactive) | 0.966 (inactive) | 0.983 (inactive) | 0.934 (inactive) | 0.994 (inactive) | 1.14 (inactive)
15 | Cn1c(=O)c2c(ncn2CC(O)CO)n(C)c1=O (stereo not drawn) [Diprophylline] (20 µM) | 0.915 | 1.02 | 0.992 | 0.783 | 1.03 (inactive) | 0.964 (inactive) | 0.971 (inactive) | 1.02 (inactive) | 1.01 (inactive) | 0.98 (inactive) | 1 (inactive) | 0.99 (inactive)
16 | CCOC(=O)[C@H](CCc1ccccc1)N[C@@H](C)C(=O)N(CC(=O)O)C1Cc2ccccc2C1 [Delapril Hydrochloride] (20 µM) | 1.16 | 0.976 | 0.982 | 1.15 | 1.04 (inactive) | 0.958 (inactive) | 0.974 (inactive) | 1 (inactive) | 1.02 (inactive) | 1.01 (inactive) | 0.998 (inactive) | 0.905 (inactive)
17 | CCOC(=O)[C@H](CCc1ccccc1)N[C@H]1CCc2ccccc2N(CC(=O)O)C1=O [Benazepril hydrochloride] (20 µM) | 1.03 | 1 | 1 | 1.02 | 1 (inactive) | 1.06 (inactive) | 1.02 (inactive) | 0.997 (inactive) | 0.981 (inactive) | 0.989 (inactive) | 1.02 (inactive) | 1.01 (inactive)
18 | CC1(C)NC(=O)N(c2ccc([N+](=O)[O-])c(C(F)(F)F)c2)C1=O [Nilutamide] (20 µM) | 0.998 | 1.02 | 0.999 | 0.98 | 1.05 (inactive) | 0.955 (inactive) | 0.957 (inactive) | 1.1 (inactive) | 1.01 (inactive) | 0.987 (inactive) | 0.995 (inactive) | 0.981 (inactive)
19 | CCCSc1nc(N[C@@H]2C[C@H]2c2ccc(F)c(F)c2)c2nnn([C@@H]3C[C@H](OCCO)[C@@H](O)[C@H]3O)c2n1 [Ticagrelor] (20 µM) | 1.15 | 0.999 | 1.02 | 1.03 | 0.977 (inactive) | 0.88 (inactive) | 0.748 (active) | 1.04 (inactive) | 1.04 (inactive) | 1.07 (inactive) | 1.01 (inactive) | 0.802 (inactive)
20 | c1ccc2c(c1)-c1cccc3c1c-2cc1ccccc13 [Benzo[b]fluoranthene] (20 µM) | 1.08 | 0.997 | 1.04 | 1 | 0.993 (inactive) | 1.03 (inactive) | 1.02 (inactive) | 1 (inactive) | 1.02 (inactive) | 1.03 (inactive) | 1.01 (inactive) | 1.04 (inactive)
21 | N=C(N)NCC1COC2(CCCCC2)O1 (stereo not drawn) [Guanadrel sulfate] (20 µM) | 0.98 | 0.972 | 0.986 | 1.16 | 1.04 (inactive) | 1 (inactive) | 1.04 (inactive) | 0.993 (inactive) | 1.04 (inactive) | 0.99 (inactive) | 1 (inactive) | 1.06 (inactive)
22 | CN(C)CCCO[C@@H]1[C@H]2OC(C)(C)O[C@H]2O[C@@H]1[C@H](O)CO [Amiprilose hydrochloride] (20 µM) | 1.09 | 1.03 | 1.01 | 1.1 | 1.07 (inactive) | 1.04 (inactive) | 1.04 (inactive) | 0.973 (inactive) | 1.02 (inactive) | 0.994 (inactive) | 0.992 (inactive) | 1.01 (inactive)
23 | Cc1nc(C)c(Cl)c(O)c1Cl [Clopidol] (20 µM) | 1.18 | 1.01 | 1.04 | 1.14 | 1 (inactive) | 0.998 (inactive) | 1.01 (inactive) | 1.02 (inactive) | 0.991 (inactive) | 1.02 (inactive) | 0.985 (inactive) | 1.01 (inactive)
24 | CCN[C@@H]1C[C@H](N)[C@@H](O[C@H]2OC(CN)=CC[C@H]2N)[C@H](O)[C@H]1O[C@H]1OC[C@](C)(O)[C@H](NC)[C@H]1O [Netilmicin sulfate] (20 µM) | 0.949 | 0.93 | 0.898 | 0.912 | 0.845 (inactive) | 1.02 (inactive) | 0.901 (inactive) | 0.947 (inactive) | 0.995 (inactive) | 0.982 (inactive) | 0.993 (inactive) | 0.948 (inactive)
